{"source": "paper PMC7862700", "about": "“An all-to-all approach to the identification of sequence-specific readers for epigenetic DNA modifications on cytosine”", "assay_in_all_cases": "DAPPL (digital affinity profiling via proximity ligation, sequencing); 10 mM Tris-HCl pH 7.5, 50 mM NaCl, 1 mM DTT, 4% glycerol, room temperature, 30 min; GST-TFs on glutathione beads, 16-mer random dsDNA library, 0.1% formaldehyde crosslink after washing; high values mean tight binding", "settings_in_all_cases": "protein: recombinant; tags: N-terminal GST; dsDNA, one strand shown", "key": {"[1]": {"target": "T1, ERF (Homo sapiens, UniProt P50548 1-548)", "T1 sequence": "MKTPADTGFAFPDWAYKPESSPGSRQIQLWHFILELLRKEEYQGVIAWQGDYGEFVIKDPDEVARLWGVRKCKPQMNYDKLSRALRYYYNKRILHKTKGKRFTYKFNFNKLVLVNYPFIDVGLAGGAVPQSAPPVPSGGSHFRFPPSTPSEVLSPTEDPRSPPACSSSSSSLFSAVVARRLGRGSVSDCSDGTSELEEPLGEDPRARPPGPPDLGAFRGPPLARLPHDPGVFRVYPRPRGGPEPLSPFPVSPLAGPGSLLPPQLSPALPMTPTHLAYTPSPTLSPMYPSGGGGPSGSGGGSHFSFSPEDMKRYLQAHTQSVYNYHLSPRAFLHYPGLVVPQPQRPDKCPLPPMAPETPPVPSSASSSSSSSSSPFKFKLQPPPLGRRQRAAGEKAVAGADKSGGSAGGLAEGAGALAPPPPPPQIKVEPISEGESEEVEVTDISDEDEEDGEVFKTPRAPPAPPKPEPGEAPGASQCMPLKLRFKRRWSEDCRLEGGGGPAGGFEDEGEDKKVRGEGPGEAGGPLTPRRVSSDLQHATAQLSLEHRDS", "how_it_was_run": "(§1)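 After expression in yeast as GST fusions, human transcription factors were bound to glutathione beads, DNA-barcoded and mixed with a tag-only sample. The pools were incubated with 200 nmole of a 16-mer random double-stranded DNA library in Tris/NaCl/DTT/glycerol buffer (30 min, room temperature), washed and crosslinked with 0.1% formaldehyde. Proximity ligation with BsaI/T4 ligase ran for 1 h at 37 °C, before PCR amplification and sequencing on an Illumina NextSeq500. Binding signal is a hexamer's read frequency for a factor divided by its frequency for the tag-only sample.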"}, "[2]": {"target": "T2, ETV3L (Homo sapiens, UniProt Q6ZN32 1-361)", "T2 sequence": "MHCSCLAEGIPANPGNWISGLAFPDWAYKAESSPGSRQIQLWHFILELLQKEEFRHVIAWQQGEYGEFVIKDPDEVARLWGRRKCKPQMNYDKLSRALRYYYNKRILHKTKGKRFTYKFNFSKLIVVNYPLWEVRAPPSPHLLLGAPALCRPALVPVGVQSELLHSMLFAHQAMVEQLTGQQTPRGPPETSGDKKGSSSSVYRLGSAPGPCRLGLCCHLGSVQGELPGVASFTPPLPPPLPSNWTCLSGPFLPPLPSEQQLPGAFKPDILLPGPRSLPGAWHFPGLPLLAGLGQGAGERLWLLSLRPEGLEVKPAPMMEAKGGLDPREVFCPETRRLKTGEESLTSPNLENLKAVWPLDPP", "how_it_was_run": "as §1"}, "[3]": {"target": "T3, ETS2 (Homo sapiens, UniProt P15036 1-469)", "T3 sequence": "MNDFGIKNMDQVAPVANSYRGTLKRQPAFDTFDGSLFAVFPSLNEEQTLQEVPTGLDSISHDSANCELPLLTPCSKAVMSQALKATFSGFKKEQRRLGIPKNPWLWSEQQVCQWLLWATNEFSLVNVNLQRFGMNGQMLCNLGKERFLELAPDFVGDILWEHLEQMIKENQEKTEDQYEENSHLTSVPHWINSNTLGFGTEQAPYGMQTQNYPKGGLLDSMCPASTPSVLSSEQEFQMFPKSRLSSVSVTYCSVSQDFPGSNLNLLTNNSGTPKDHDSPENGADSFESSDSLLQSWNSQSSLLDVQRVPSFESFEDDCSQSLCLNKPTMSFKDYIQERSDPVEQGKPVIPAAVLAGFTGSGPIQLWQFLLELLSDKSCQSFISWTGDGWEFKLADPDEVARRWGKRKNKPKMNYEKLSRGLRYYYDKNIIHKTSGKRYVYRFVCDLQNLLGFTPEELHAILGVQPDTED", "how_it_was_run": "as §1"}, "[4]": {"target": "T4, SPDEF (Homo sapiens, UniProt O95238 1-335)", "T4 sequence": "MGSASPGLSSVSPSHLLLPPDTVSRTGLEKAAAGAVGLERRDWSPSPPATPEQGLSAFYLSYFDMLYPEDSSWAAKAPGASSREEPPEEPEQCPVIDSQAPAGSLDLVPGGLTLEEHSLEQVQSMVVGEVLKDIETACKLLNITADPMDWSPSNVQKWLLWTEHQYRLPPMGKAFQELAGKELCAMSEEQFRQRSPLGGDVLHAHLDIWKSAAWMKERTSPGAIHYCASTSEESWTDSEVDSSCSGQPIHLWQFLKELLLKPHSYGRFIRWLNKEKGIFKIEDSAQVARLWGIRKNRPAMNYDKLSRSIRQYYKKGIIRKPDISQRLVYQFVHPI", "how_it_was_run": "as §1"}, "[5]": {"target": "T5, ETV7 (Homo sapiens, UniProt Q9Y603 1-341)", "T5 sequence": "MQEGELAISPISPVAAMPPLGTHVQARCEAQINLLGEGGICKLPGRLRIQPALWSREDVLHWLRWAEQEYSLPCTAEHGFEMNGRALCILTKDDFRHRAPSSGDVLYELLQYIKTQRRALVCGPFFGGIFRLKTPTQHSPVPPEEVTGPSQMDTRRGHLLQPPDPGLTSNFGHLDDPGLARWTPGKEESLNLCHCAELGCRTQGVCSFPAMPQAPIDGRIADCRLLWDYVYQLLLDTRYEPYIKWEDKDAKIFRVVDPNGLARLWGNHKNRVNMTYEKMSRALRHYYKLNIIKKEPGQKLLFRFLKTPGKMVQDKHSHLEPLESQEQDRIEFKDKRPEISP", "how_it_was_run": "as §1"}, "[6]": {"target": "T6, ELF5 (Homo sapiens, UniProt Q9UKW6-2 1-255)", "T6 sequence": "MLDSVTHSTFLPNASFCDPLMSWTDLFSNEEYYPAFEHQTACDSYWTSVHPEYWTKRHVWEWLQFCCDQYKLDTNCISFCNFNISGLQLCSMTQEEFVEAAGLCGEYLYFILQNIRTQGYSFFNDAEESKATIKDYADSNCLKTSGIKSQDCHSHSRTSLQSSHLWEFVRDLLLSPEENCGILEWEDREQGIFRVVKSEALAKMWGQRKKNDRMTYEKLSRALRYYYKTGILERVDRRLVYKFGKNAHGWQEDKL", "how_it_was_run": "as §1"}, "[7]": {"target": "T7, ETV3 (Homo sapiens, UniProt P41162-2 1-143)", "T7 sequence": "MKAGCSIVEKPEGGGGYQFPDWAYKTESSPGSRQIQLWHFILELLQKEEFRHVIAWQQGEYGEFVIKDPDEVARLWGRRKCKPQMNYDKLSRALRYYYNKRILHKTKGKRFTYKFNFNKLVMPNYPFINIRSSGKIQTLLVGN", "how_it_was_run": "as §1"}, "[8]": {"target": "ETV6 (Homo sapiens, UniProt P41212 1-452)", "sequence (P41212 whole entry)": "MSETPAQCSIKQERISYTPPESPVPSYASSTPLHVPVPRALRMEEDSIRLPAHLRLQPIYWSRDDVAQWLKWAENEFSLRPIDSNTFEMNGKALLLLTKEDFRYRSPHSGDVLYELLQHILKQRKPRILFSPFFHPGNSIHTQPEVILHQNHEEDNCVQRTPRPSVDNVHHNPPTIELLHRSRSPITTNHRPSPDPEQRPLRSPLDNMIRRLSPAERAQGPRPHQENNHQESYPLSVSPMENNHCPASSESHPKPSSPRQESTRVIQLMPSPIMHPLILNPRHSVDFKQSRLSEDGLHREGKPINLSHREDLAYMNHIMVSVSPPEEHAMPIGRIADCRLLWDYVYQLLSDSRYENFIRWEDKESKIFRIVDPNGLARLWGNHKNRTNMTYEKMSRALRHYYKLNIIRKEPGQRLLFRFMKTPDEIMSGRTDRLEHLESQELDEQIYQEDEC", "how_it_was_run": "as §1"}}}
{"sequence": "TTTACT", "values": [{"measurement": "binding signal", "setting": "[1]", "value": "1.3 fold enrichment (6-mer frequency, TF over GST control)"}, {"measurement": "binding signal", "setting": "[2]", "value": "1.42 fold enrichment (6-mer frequency, TF over GST control)"}, {"measurement": "binding signal", "setting": "[3]", "value": "1.44 fold enrichment (6-mer frequency, TF over GST control)"}, {"measurement": "binding signal", "setting": "[4]", "value": "1.44 fold enrichment (6-mer frequency, TF over GST control)"}, {"measurement": "binding signal", "setting": "[5]", "value": "1.57 fold enrichment (6-mer frequency, TF over GST control)"}, {"measurement": "binding signal", "setting": "[6]", "value": "1.36 fold enrichment (6-mer frequency, TF over GST control)"}, {"measurement": "binding signal", "setting": "[7]", "value": "1.53 fold enrichment (6-mer frequency, TF over GST control)"}, {"measurement": "binding signal", "setting": "[8]", "value": "1.44 fold enrichment (6-mer frequency, TF over GST control)"}]}
{"sequence": "GTTTCC", "values": [{"measurement": "binding signal", "setting": "[1]", "value": "2.49 fold enrichment (6-mer frequency, TF over GST control)"}, {"measurement": "binding signal", "setting": "[2]", "value": "2.7 fold enrichment (6-mer frequency, TF over GST control)"}, {"measurement": "binding signal", "setting": "[3]", "value": "2.82 fold enrichment (6-mer frequency, TF over GST control)"}, {"measurement": "binding signal", "setting": "[4]", "value": "2.75 fold enrichment (6-mer frequency, TF over GST control)"}, {"measurement": "binding signal", "setting": "[5]", "value": "2.86 fold enrichment (6-mer frequency, TF over GST control)"}, {"measurement": "binding signal", "setting": "[6]", "value": "3.9 fold enrichment (6-mer frequency, TF over GST control)"}, {"measurement": "binding signal", "setting": "[7]", "value": "3.01 fold enrichment (6-mer frequency, TF over GST control)"}, {"measurement": "binding signal", "setting": "[8]", "value": "3.24 fold enrichment (6-mer frequency, TF over GST control)"}]}
{"sequence": "TGTTGC", "values": [{"measurement": "binding signal", "setting": "[1]", "value": "1.46 fold enrichment (6-mer frequency, TF over GST control)"}, {"measurement": "binding signal", "setting": "[2]", "value": "1.37 fold enrichment (6-mer frequency, TF over GST control)"}, {"measurement": "binding signal", "setting": "[3]", "value": "1.3 fold enrichment (6-mer frequency, TF over GST control)"}, {"measurement": "binding signal", "setting": "[4]", "value": "1.33 fold enrichment (6-mer frequency, TF over GST control)"}, {"measurement": "binding signal", "setting": "[5]", "value": "1.27 fold enrichment (6-mer frequency, TF over GST control)"}, {"measurement": "binding signal", "setting": "[6]", "value": "1.3 fold enrichment (6-mer frequency, TF over GST control)"}, {"measurement": "binding signal", "setting": "[7]", "value": "1.56 fold enrichment (6-mer frequency, TF over GST control)"}, {"measurement": "binding signal", "setting": "[8]", "value": "1.33 fold enrichment (6-mer frequency, TF over GST control)"}]}
{"sequence": "AGATTT", "values": [{"measurement": "binding signal", "setting": "[1]", "value": "1.2 fold enrichment (6-mer frequency, TF over GST control)"}, {"measurement": "binding signal", "setting": "[2]", "value": "1.17 fold enrichment (6-mer frequency, TF over GST control)"}, {"measurement": "binding signal", "setting": "[3]", "value": "1.17 fold enrichment (6-mer frequency, TF over GST control)"}, {"measurement": "binding signal", "setting": "[4]", "value": "1.05 fold enrichment (6-mer frequency, TF over GST control)"}, {"measurement": "binding signal", "setting": "[5]", "value": "1.16 fold enrichment (6-mer frequency, TF over GST control)"}, {"measurement": "binding signal", "setting": "[6]", "value": "1.22 fold enrichment (6-mer frequency, TF over GST control)"}, {"measurement": "binding signal", "setting": "[7]", "value": "1.05 fold enrichment (6-mer frequency, TF over GST control)"}, {"measurement": "binding signal", "setting": "[8]", "value": "1.11 fold enrichment (6-mer frequency, TF over GST control)"}]}
{"sequence": "CATTTG", "values": [{"measurement": "binding signal", "setting": "[1]", "value": "1.4 fold enrichment (6-mer frequency, TF over GST control)"}, {"measurement": "binding signal", "setting": "[2]", "value": "1.25 fold enrichment (6-mer frequency, TF over GST control)"}, {"measurement": "binding signal", "setting": "[3]", "value": "1.31 fold enrichment (6-mer frequency, TF over GST control)"}, {"measurement": "binding signal", "setting": "[4]", "value": "1.25 fold enrichment (6-mer frequency, TF over GST control)"}, {"measurement": "binding signal", "setting": "[5]", "value": "1.3 fold enrichment (6-mer frequency, TF over GST control)"}, {"measurement": "binding signal", "setting": "[6]", "value": "1.18 fold enrichment (6-mer frequency, TF over GST control)"}, {"measurement": "binding signal", "setting": "[7]", "value": "1.25 fold enrichment (6-mer frequency, TF over GST control)"}, {"measurement": "binding signal", "setting": "[8]", "value": "1.21 fold enrichment (6-mer frequency, TF over GST control)"}]}
{"sequence": "CTATAT", "values": [{"measurement": "binding signal", "setting": "[1]", "value": "1.48 fold enrichment (6-mer frequency, TF over GST control)"}, {"measurement": "binding signal", "setting": "[2]", "value": "1.4 fold enrichment (6-mer frequency, TF over GST control)"}, {"measurement": "binding signal", "setting": "[3]", "value": "1.54 fold enrichment (6-mer frequency, TF over GST control)"}, {"measurement": "binding signal", "setting": "[4]", "value": "1.51 fold enrichment (6-mer frequency, TF over GST control)"}, {"measurement": "binding signal", "setting": "[5]", "value": "1.41 fold enrichment (6-mer frequency, TF over GST control)"}, {"measurement": "binding signal", "setting": "[6]", "value": "1.4 fold enrichment (6-mer frequency, TF over GST control)"}, {"measurement": "binding signal", "setting": "[7]", "value": "1.5 fold enrichment (6-mer frequency, TF over GST control)"}, {"measurement": "binding signal", "setting": "[8]", "value": "1.43 fold enrichment (6-mer frequency, TF over GST control)"}]}
{"sequence": "CCGATA", "values": [{"measurement": "binding signal", "setting": "[1]", "value": "1.13 fold enrichment (6-mer frequency, TF over GST control)"}, {"measurement": "binding signal", "setting": "[2]", "value": "1.05 fold enrichment (6-mer frequency, TF over GST control)"}, {"measurement": "binding signal", "setting": "[3]", "value": "1.16 fold enrichment (6-mer frequency, TF over GST control)"}, {"measurement": "binding signal", "setting": "[4]", "value": "1.05 fold enrichment (6-mer frequency, TF over GST control)"}, {"measurement": "binding signal", "setting": "[5]", "value": "1.06 fold enrichment (6-mer frequency, TF over GST control)"}, {"measurement": "binding signal", "setting": "[6]", "value": "1.1 fold enrichment (6-mer frequency, TF over GST control)"}, {"measurement": "binding signal", "setting": "[7]", "value": "1.14 fold enrichment (6-mer frequency, TF over GST control)"}, {"measurement": "binding signal", "setting": "[8]", "value": "1.12 fold enrichment (6-mer frequency, TF over GST control)"}]}
